# Measurements reported in PubChem BioAssay (Tox21).
# Values without a mark were called inactive. Calls of active or inactive are those of the source. The call rests on the fitted dose curve; in most records, active means well fitted activation curve with a large enough effect in the repeat runs; inconclusive means weak or mixed curves; inactive means flat fitted curve, though single readings scatter.
# Assay: Caspase-3/7 induction in CHO-K1 cells by small molecules, qHTS assay (AID 1346980); further: nearly all actives have a fitted effect of over 15% in size
# Conditions: CHO-K1 caspase-3/7 induction, Caspase-Glo luminescence, 17 h; series mostly up to 92.4 µM; caspase-3/7 activation: at the top concentration
# Excerpt: National Center for Advancing Translational Sciences [NCATS]
# NIH Chemical Genomics Center [NCGC]
# U.S. Environmental Protection Agency [EPA]
# National Institutes of Environmental Health Sciences [NIEHS]
# National Toxicology Program [NTP]
# Apoptosis is a process of programmed cell death and plays a central role in the development of multicellular organisms. It is a highly regulated process and induces cell death by activating caspases, which are the members of cysteine aspartic acid-specific protease (caspase) family. Caspases involved in apoptosis are classified by their mechanism of action as initiator caspases (caspase-2, -8, -9 and -10) and executioner caspases (caspase-3, -6, and -7). Inhibition of apoptosis results in number of cancers, autoimmune diseases, inflammatory diseases and viral infection. To identify small molecule compounds that induce apoptosis, a homogeneous, luminescent Caspase-Glo 3/7 assay was used. Wild type CHO-K1 cells were used to screen Tox21 libraries for identifying caspase-3/7 activity inducers.
# CHO-K1 cells were dispensed at 1,500 per well in 5uL of culture medium into white solid bottom 1536-well plates (Corning Life Sciences, Corning, NY) using a Multidrop Combi (Thermo Scientific, Waltham, MA) dispenser. The assay plates were incubated at 37 C and 5% CO2 for 5hr, and then 23nL of compounds dissolved in DMSO and positive control were transferred using a Pintool station (Wako, San Diego, CA). The assay plates were incubated at 37C and 5% CO2 for 17hr. For caspase-3/7 activity read, 4uL of Caspase-Glo 3/7 reagent (Promega Corporation, Madison, WI) was added to each well of the assay plates using Flying Reagent Dispenser (FRD, Aurora Discovery, San Diego, CA) and incubated the assay plates at room temperature for 30min. The luminescence signal was quantified using a ViewLux plate reader (Perkin Elmer, Shelton, CT).
# On the % scale 0 is the no-effect control and ±100 the full control effect; potency means the concentration at half of the fitted maximal effect.
Compound,caspase-3/7 activation,Potency
c1ccc2c(c1)[nH]c1cnccc12,-0.516%,–
C[C@H]1O[C@@H](O[C@H]2[C@@H](O)C[C@H](O[C@H]3[C@@H](O)C[C@H](O[C@H]4CC[C@@]5(C)[C@H](CC[C@@H]6[C@@H]5CC[C@]5(C)[C@@H](C7=CC(=O)OC7)CC[C@]65O)C4)O[C@@H]3C)O[C@@H]2C)C[C@H](O)[C@@H]1O,–,inactive
ClC(Cl)=C(c1ccc(Cl)cc1)c1ccc(Cl)cc1,–,inactive
BrCC(Br)c1ccccc1 (stereo not given),-0.439%,–
COc1cccc2c1C(=O)c1c(O)c3c(c(O)c1C2=O)C[C@@](O)(C(=O)CO)CC3OC1CC(N2CCOC(OC)C2)C(O)C(C)O1 (stereo not given in full),–,168 nM (active)
O=C1NCN(c2ccccc2)C12CCN(CC1COc3ccccc3O1)CC2 (stereo not given),2.76% [at 42.5 µM],–
C=CC(=O)N(C)C,1.99%,–
O=C(O)COc1nc(Cl)c(Cl)cc1Cl,-1.38%,–
C[C@@H]1O[C@@H](O[C@@H]2C=C3CC[C@@H]4[C@H](CC[C@]5(C)[C@@H](c6ccc(=O)oc6)CC[C@]45O)[C@@]3(C)CC2)[C@H](O)[C@H](O)[C@H]1O,-0.517% [at 42.5 µM],–
N#Cc1ccccc1N,1.58%,–
CC(=O)[O-].[Tl+],-1%,–
COP(=O)(CCC(=O)NCO)OC,-0.301%,–
CCCCCCCCCCBr,-0.0989%,–
CC(C)OS(C)(=O)=O,-1.01%,–
c1ccc2cc3c(cc2c1)-c1cccc2cccc-3c12,0.208%,–
O=[N+]([O-])c1cc(Cl)ccc1Cl,1.22%,–
Nc1ccccc1C(=O)OC/C=C/c1ccccc1,-0.727%,–
CN(C)C1CSSSC1,-1.89%,–
CC1(C)CC/C(=C/c2ccc(Cl)cc2)C1(O)Cn1cncn1 (stereo not given),-1.87%,–
CC(=O)Nc1ccc2c(c1)Cc1ccccc1-2,-1.62%,–

Compound,caspase-3/7 activation,Potency
O=C(CCCN1CCC2(CC1)C(=O)NCN2c1ccccc1)c1ccc(F)cc1,-0.279% [at 42.5 µM],–
COC(=O)N(C(=O)N1CO[C@@]2(C(=O)OC)Cc3cc(Cl)ccc3C2=N1)c1ccc(OC(F)(F)F)cc1,-2.76%,–
C=COCCCl,-0.235%,–
Oc1ccc(C2(c3ccc(O)cc3)CCCCC2)cc1,-0.564%,–
CCC(C)(C)C(=O)OC1=C(c2ccc(Cl)cc2Cl)C(=O)OC12CCCCC2,-0.836%,–
COc1ccc(/C(=C/C(=O)N2CCOCC2)c2ccc(Cl)cc2)cc1OC,-0.0787%,–
c1ccc(Nc2ccc3ccccc3c2)cc1,–,inactive
Clc1ccc(CCC(Cn2ccnc2)Sc2c(Cl)cccc2Cl)cc1 (stereo not given),0.856% [at 42.5 µM],–
CC(C)CCCCCCCOP(=O)(Oc1ccccc1)Oc1ccccc1,1.88%,–
Cn1[nH]nnc1=S,0.885%,–
Clc1ccc(CO/N=C(\Cn2ccnc2)c2ccc(Cl)cc2Cl)c(Cl)c1,0.601% [at 42.5 µM],–
CN(C)C(=S)[S-].CN(C)C(=S)[S-].[Cu+2],-5.91% [at 19 µM],–
[Hg+2].[I-].[I-],-6.17%,–
c1ccc(OCC2CO2)cc1 (stereo not given),0.203%,–
CCCCCCCCCCCCCCC(Br)C(=O)O (stereo not given),0.152%,–
COc1cccc(C(=O)CCN[C@@H](C)[C@H](O)c2ccccc2)c1,-4.79% [at 42.5 µM],–
[Cl][Sn]([c]1ccccc1)([c]1ccccc1)[c]1ccccc1,–,326 nM (active)
CCCCCCCCCBr,-0.0159%,–
N#Cc1ccccc1Cl,-0.274%,–
CC(C)(COCC1CO1)COCC1CO1 (stereo not given),0.204%,–
